In the library only some 3.2% were active in any assay of this set; here they are far more common.
KDM4E inh = blocks human JMJD2E demethylase activity | JMJD2E catalytic domain, FDH-coupled NADH fluorescence (FDH is formaldehyde dehydrogenase) | AID 2147 | Potency, µM (highest dose often 57.1 µM), for the others: at the highest dose activity change, negative = inhibition, most hits filed as inhibitors | B2RXH2 | 1.6% of 230,000 active; active = well fitted inhibition curve with a large enough effect, not every such curve was filed as active; inconclusive = small, poorly fitted or top-dose-only effect, or another doubt; inactive = no such curve, though single readings can be large or run the other way;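 also: potency is read from the fitted curve at half-maximal effect; 0% = wells with enzyme and -100% = buffer wells without enzyme; nearly all actives have a fitted effect of over 50% in size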
Target sequence (B2RXH2 1-337 limits assumed): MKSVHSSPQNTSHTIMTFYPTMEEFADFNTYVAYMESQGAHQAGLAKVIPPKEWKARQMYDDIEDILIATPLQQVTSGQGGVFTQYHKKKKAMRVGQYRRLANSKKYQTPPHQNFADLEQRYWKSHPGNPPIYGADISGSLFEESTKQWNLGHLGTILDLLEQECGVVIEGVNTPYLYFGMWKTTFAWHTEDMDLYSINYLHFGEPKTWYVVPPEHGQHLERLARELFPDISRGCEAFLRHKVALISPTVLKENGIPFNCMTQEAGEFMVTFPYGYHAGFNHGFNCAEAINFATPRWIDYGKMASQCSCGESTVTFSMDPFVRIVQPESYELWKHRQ
Tau ThT inhib = blocks human tau fibril formation measured by thioflavin T; P10636; recombinant tau K18 P301L, heparin-induced fibrillization, ThT fluorescence; Potency, µM (doses to about 57.4 µM), without a hit: at the top dose activity, negative = inhibition, hits mostly inhibitors; 2.1% of 270,000 active; AID 1460; also: potency is read from the fitted curve at half-maximal effect; % is scaled to controls: 0 for no effect and ±100 for the full control effect; nearly all actives have a fitted effect of over 55% in size
Target sequence (P10636 561-689 P618L limits assumed): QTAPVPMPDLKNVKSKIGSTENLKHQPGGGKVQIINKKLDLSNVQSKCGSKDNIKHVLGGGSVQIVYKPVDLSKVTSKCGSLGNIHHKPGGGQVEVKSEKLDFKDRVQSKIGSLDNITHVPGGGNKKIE
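Heparin-induced fibrillization of the P301L-mutant K18 repeat-domain fragment of human tau was followed by ThT binding in quantitative high-throughput format.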
CBFb-RUNX1 inh = CBF-beta/RUNX1 interaction disruption. AID 1477. AlphaScreen CBFb-His/RUNX1-biotin binding, biochemical. Potency, µM (highest dose often 59.8 µM), without a hit: at the highest dose activity, negative = inhibition, hits mostly inhibitors. 230,000 tested, under 10 active; also: % of control where 0% means no effect
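Inhibition was taken as any reduction in AlphaScreen signal from the CBF-beta–RUNX1 pair (His and biotin tags, 30 nM each), measured after compound (15 min) and bead (90 min) incubations at room temperature.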
Tau fibril FP = blocks human tau fibril formation measured by polarization. 0.39% of 280,000 active. Potency, µM (titrated, usually from 57.7 µM), for the others: at the top dose activity, negative = inhibition, actives largely listed as inhibitors. K18 P301L tau heparin fibrillization, Alexa594 FP, 6 h; also: potency is read from the fitted curve at half-maximal effect; % is scaled to controls: 0 for no effect and ±100 for the full control effect; nearly all actives have a fitted effect of over 55% in size
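Quantitative HTS format: compounds meet 15 uM recombinant K18 P301L tau and Alexa 594-tau tracer in 100 mM sodium acetate pH 7; 20 uM heparin triggers fibrillization at 37 C over 6 hr; FP gives the signal.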
Lamin A splicing = changes lamin A minigene splicing in HeLa cells; HeLa LMNA splicing GFP/RFP minigene ratio, 48 h; 0.01% of 200,000 active; Potency, µM (top dose mostly 46.1 µM), inactives show top-dose ratio change, negative = inhibition, hits mostly inhibitors; AID 1487; active = well fitted inhibition curve with a large enough effect in the signal ratio, with a control signal flat, not every such curve was filed as active; inconclusive = small, poorly fitted or top-dose-only effect, or effect the other way, or a change in a side signal; the % refers to the signal ratio; also: potency is read from the fitted curve at half-maximal effect; % is scaled to controls: 0 for no effect and ±100 for the full control effect
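S3 HeLa cells stably expressing lamin A-EGFP splicing minigene plus DsRed2, 600 cells/well, 48 h compound exposure at 37C. Laser-scanning cytometry; analysed as GFP (500-530 nm)/RFP (575-640 nm) total intensity ratio; 0.5% DMSO vehicle.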
Tau fluor cs = counter-screen for tau fibril formation inhibitors. tau K18 P301L (four-repeat tau fragment) Alexa594 fluorescence, heparin fibrillization. Potency, µM (titrated, usually from 57.7 µM), inactives show top-dose activity change, negative = decrease. 0.93% of 280,000 active; also: potency is read from the fitted curve at half-maximal effect; % is scaled to controls: 0 for no effect and ±100 for the full control effect; nearly all actives have a fitted effect of over 55% in size
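Human K18 P301L tau (15 uM unlabeled plus 0.24 uM Alexa 594-labeled, final) in 100 mM sodium acetate pH 7 was mixed with compound and 20 uM heparin and incubated 6 hr at 37 C.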
The depositor's hits bear a star; ? = inconclusive; · = no result given; ! = a repeat was not active; [ ] = remark or other dose. Unless noted, calls follow the shape of the dose curve; as a rule, active = well fitted curve in the direction sought with a large enough effect; inconclusive = small, poorly fitted or top-dose-only effect, or another doubt; inactive = no such curve, though single readings can be large; an effect the other way counts as inactive or inconclusive.

SMILES	KDM4E inh	Tau ThT inhib	CBFb-RUNX1 inh	Tau fibril FP	Lamin A splicing	Tau fluor cs
O=C1C(c2ccnc3ccccc23)=C(O)c2ccccc21	-1%	?	11%	-1%	-14%	3%
O=C(Nc1ccc(N2CCN(c3ccc(O)cc3)CC2)cc1)Oc1ccccc1	?	5µM*	-12%	-5%	-5%	7.9µM*[quencher]
CCCCCC(=O)Nc1nc(C)c(-c2csc(Nc3cc(OC)ccc3OC)n2)s1	?	16µM*	-16%	15%	?	11µM*[quencher]
CC1=Nc2ccccc2/C1=C\c1sc(Nc2ccc(C)cc2)nc1O	-4%	7.9µM*	-13%	?	?	11µM*[quencher]
O=C1C(=O)c2c(C(=O)c3ccccc3)coc2-c2ccccc21	?	2.5µM*	-29%	7.9µM*	?	?
COC(=O)CC1=C(C(=O)OC)C(c2cccs2)C(C#N)=C(N)O1 (stereo unspecified)	22µM*	?	3%	-9%	1%	-10%
COC(=O)c1cccc(-n2c(CCC(=O)O)ccc2-c2ccc(OC)cc2)c1	·	?	·	1%	·	-12%
COc1ccc(-c2cc(C(=O)Nc3sc4c(c3C(N)=O)CCC(C)C4)no2)cc1 (stereo unspecified)	·	?	·	-12%	·	-10%
C/C(=C\C=C(C#N)C#N)c1cc(C#N)c(N)o1	?	13µM*	-18%	-10%	?	-15%
CC(=O)c1ccc(NC(=O)CC2Nc3cccc4cccc(c34)NC2=O)cc1 (stereo unspecified)	?	14µM*	-24%	?	-19%[46 µM]	25µM*[quencher]
CCc1cccc(-n2c(=O)c3cccnc3n2CC(=O)NCc2ccccc2)c1	·	-13%	·	?	·	?
BrC(=C\c1ccccc1)/C=N/Nc1nc2ccccc2[nH]1	3%	25µM*	-1%	-9%	-7%	?
O=C1SC(SCc2ccccc2)=N/C1=C\c1ccco1	-10%	?	?	-4%	8%	-23%
COc1ccc(-c2nc(SCC(=O)NC3CCCC3)c(-c3ccc(OC)cc3)[nH]2)cc1	2%	?	1%[2.36 µM]	3%	-16%	13µM*![quencher]
CCN(CC)CCNC(=O)Nc1ccc2c(c1)N(Cc1ccccc1)C(=O)c1ccccc1S2	·	-2%	·	?	·	?
Fc1cccc(Nc2ncnc3c2cnn3-c2ccccc2)c1	?	?	11%	25µM*	·	?
O=C(N/N=C/c1cn(-c2ccccc2)nc1-c1cc2ccccc2o1)c1ccccc1Br	0%	6%	-4%	7%	?	4%
CN(C)NC(=S)Nc1ccc2nc(-c3ccccn3)c(-c3ccccn3)nc2c1	?	?	4%	?	-10%	-19%
CCN(CC)CCCNC(=O)c1c(C)oc2ncn(CC(C)C)c(=O)c12	·	2%	·	-10%	-4%[46 µM]	1%
O=C(/C=C/c1ccccc1)n1cnnc1SC/C=C/c1ccccc1	0%	28µM*	-1%	?	-6%	-13%
C[C@H]1[C@H](C)CC[C@]2(C=O)CC[C@]3(C)C(=CC[C@@H]4[C@@]5(C)C[C@@H](O)[C@H](O)[C@@](C)(CO)[C@@H]5CC[C@]43C)[C@H]12	·	·	13%	·	·	·
O=c1c(Cc2ccccc2)c(O)c2cccc3c4c(n1c23)CCCC4	?	·	12%	-1%	·	?
CN(C)S(=O)(=O)c1cccc(NC(=S)N/N=C/c2cccc(O)c2)c1	4%	-13%	-8%	-10%	-28%[46 µM]	-19%
COc1cc(C2CC(=O)N3CN(c4ccccc4C)CSC3=C2C#N)cc(OC)c1OC (stereo unspecified)	11µM*	22µM*	-1%	?	1%	-13%
CCN1CCN(Cc2ccc(NC(=O)c3cc(NC(=O)c4nccnc4N)cc(OC)c3)cc2C(F)(F)F)CC1	-23%	2%	12%	-14%	·	-23%
SMILES	KDM4E inh	Tau ThT inhib	CBFb-RUNX1 inh	Tau fibril FP	Lamin A splicing	Tau fluor cs
COc1ccc(CCC(=O)NCc2ccc3c(c2)CCN3C(=O)c2ccc(C)cc2)cc1	·	?	·	-4%	-7%[46 µM]	-5%
COc1cc(/C=N/n2c(=S)[nH]nc(C)c2=O)cc([N+](=O)[O-])c1O	-5%	-5%	4%	-2%	·	-11%
COc1cccc(/C=N/NC(=O)c2ccc(=O)[nH]n2)c1O	13µM*	?	-28%	-3%	·	-16%
CC(=O)N(/N=C1\Sc2ccccc2C1=O)c1ccccc1C	5%	11µM*	?	6%	17%	-17%
Cc1ccc(S(=O)(=O)NC2=C(N3CCN(c4ccccc4F)CC3)C(=O)c3ccccc3C2=O)cc1	-4%	16µM*	?	4%	5%[0.0737 µM]	?
Oc1ccc(/C=N/N2CCOCC2)c(O)c1O	25µM*	8.9µM*	?	10µM*	4%[46 µM]	-27%
CCCCN(CC)c1nc(N)c(C#N)c(CC#N)c1C#N	?	?	-5%	1%	19%	?
COc1cc2c(c(OC)c1OC)-c1c(cc(OC)c(OC)c1OC)CC(C)C(C)C2 (stereo unspecified)	·	·	12%	·	·	·
COc1ccc(-c2[nH]ncc2C(=O)NCc2ccccc2OC)cc1	·	-3%	·	6%	·	-7%
O=[N+]([O-])c1c(NCCCO)cc(SCc2ccco2)c2nonc12	-8%	7.9µM*	-3%	?	-7%	?
CCCCNC(=O)c1c(-c2ccccc2)c(-c2ccccc2)nn(C)c1=O	·	-2%	·	-1%	·	-5%
CC1(C)CC(Nc2ccc(Nc3ccccc3)cc2)CC(C)(C)N1	8%	?	?	?	?	28µM*[quencher]
Cc1ccccc1C(=O)Nc1ccc2nc(Nc3cccc(C(F)(F)F)c3)cc(C)c2c1	·	-23%	·	?	?	5.6µM*[quencher]
COc1ccc(-n2c(C)nc3sc4c(c3c2=O)CCCC4)cc1	7%	-6%	-3%	-5%	?	-7%
COc1cc(/C=N/Nc2ccc([N+](=O)[O-])cc2S(=O)(=O)N2CCOCC2)cc(OC)c1OC	-1%	?	4%	-3%	-10%	?
COc1ccc(N2CCN(c3oc(/C=C/c4cc(OC)c(OC)c(OC)c4)nc3C#N)CC2)cc1	·	-15%	·	?	·	?
Nc1c(C(=O)Nc2ccc(S(=O)(=O)N3CCCC3)cc2)sc2nc3cc4c(cc3cc12)CCC4	2%	?	3%	?	-18%	?
Cc1cccc(/C=N\NC(=O)c2ccc(Cl)cc2)c1O	16µM*	-9%	-4%	-3%	?	-17%
CC(C)C[C@H](NC(=O)[C@H](CCCCN)NC(=O)CNC(=O)[C@H](CC(C)C)NC(=O)[C@@H](N)C(C)C)C(=O)N[C@@H](CO)C(=O)N[C@@H](CCC(N)=O)C(=O)N[C@@H](CCC(=O)O)C(=O)N[C@@H](CC(C)C)C(=O)N[C@@H](Cc1cnc[nH]1)C(=O)N[C@@H](CCCCN)C(=O)N[C@@H](CC(C)C)C(=O)N[C@@H](CCC(N)=O)C(=O)N[C@H](C(=O)N[C@@H](Cc1ccc(O)cc1)C(=O)N1CCC[C@H]1C(=O)N[C@@H](CCCNC(=N)N)C(=O)N[C@H](C(=O)N[C@@H](CC(N)=O)C(=O)N[C@H](C(=O)NCC(=O)N[C@@H](CO)C(=O)NCC(=O)N[C@H](C(=O)N1CCC[C@H]1C(N)=O)[C@@H](C)O)[C@@H](C)O)[C@@H](C)O)[C@@H](C)O	·	·	7%	·	·	·
c1ccc(-c2cn3c(n2)-c2ccccc2C3)cc1	3.2µM*	?	-7%	4%	?	-9%
